The results in this text go back to PubChem BioAssay AID463190 (Sanford-Burnham Center for Chemical Genomics, 2010).

The whole screen tested about 330,000 compounds, of which about 7,300 (2.2%) were called active.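 How the source made its calls: active means inhibition of at least 40%; inactive means the rest.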 The full list was thinned out, with actives kept by preference.

The assay can be described thus: growth inhibition of tim10-1 ts yeast – luminescence, uHTS, primary screen (AID 463190).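 Further: mutant grown at 25 °C; 0% = DMSO wells with yeast and 100% = wells holding no yeast.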 The settings on record: S. cerevisiae tim10-1 ts strain growth, BacTiter-Glo, 24 h; at 20 µM; active compounds read high.
For `COc1cccc(N2C(=O)NC(=O)/C(=C\c3ccc([N+](=O)[O-])s3)C2=O)c1`, the inhibition (commonly the drop in the measured response relative to a control, in per cent) is 70.3% (active). In the case of `O=C(COc1ccc2ccccc2c1)N1CCN(Cc2ccncc2)CC1`, the inhibition is 24.7% (inactive). To `CN(C)C(=O)Oc1cc(=O)n2c3c(cccc13)CCC2` belongs 13.3% (inactive); to `CCCCCn1c(=O)c(C(=O)NCc2ccccc2)c(O)c2ccccc21`, -27.8% (inactive); to `O=C(O)CCn1cc(C=C2C(=O)NC(=S)NC2=O)c(-c2cccc(Br)c2)n1`, 23.4% (inactive). To `CCc1ccc(OCC(=O)N2CCN(CC(=O)Nc3ccccc3Cl)CC2)cc1` belongs 12.7% (inactive); to `Cc1nc2ccccn2c1P(=S)(N1CCCCC1)N1CCCCC1`, 56.2% (active); to `N#CC1=C(N)Oc2c(c(=O)oc3ccccc23)C1c1ccccc1OC(=O)c1cccs1` (stereo not given), 46.4% (active). To `CC(=O)N(C1=NCCCS1)c1ccccc1F` belongs 3.96% (inactive). With `CNP1(NC)=Nc2nn(-c3ccccc3)c(N)c2C(c2ccccc2)=N1`, the inhibition was -2.7% (inactive). For `CCNc1nc2[nH]c(=O)c3c(c2s1)OC(N)=C(C#N)C3c1cccs1` (stereo not given), the inhibition was -13.5% (inactive). To `COC(=O)C1=C(c2ccc(F)cc2OCc2ccccc2)C[C@@H]2CC[C@H]1N2C(=O)NCc1ccc2[nH]ccc2c1` belongs 9.44% (inactive). To `O=C(O)c1ccccc1NC(=O)C1C2CCC(O2)C1C(=O)O` (stereo not given) belongs -7.62% (inactive). To `Fc1ccc(C2N3CCCN23)cc1` (stereo not given) belongs -13.4% (inactive); to `COc1ccc(N2C(=O)/C(=C/c3ccco3)C(=O)NC2=S)cc1`, 23.1% (inactive); to `COP(=O)(OC)C(NC(=O)c1ccc(C)cc1)C(Cl)(Cl)Cl` (stereo not given), 11% (inactive).

For the compound `O=C1NC(=O)N(c2ccccc2)C(=O)/C1=C/c1ccc([N+](=O)[O-])s1`, the inhibition was 81.2% (active). To `O=C(CCCn1c(=O)[nH]c2cc(Cl)ccc2c1=O)N1CCC2(CC1)OCCO2` belongs 17.3% (inactive); to `COc1cccc(N2C(=O)NC(=O)/C(=C\c3cn(C)c4ccccc34)C2=O)c1`, 13.4% (inactive); to `COC(=O)C1=C(c2cc3ccccc3s2)C[C@@H]2CC[C@H]1N2C(=O)NCCO`, -17% (inactive). To `O=C1C2(Cl)C3(Cl)C4(Cl)C(Cl)(Cl)C5(Cl)C3(Cl)C1(Cl)C5(Cl)C24Cl` (stereo not given) belongs -91.8% (inactive).

As for `CC1C2Cn3c(nc4ccccc43)C1N(C)O2` (stereo not given), the inhibition is -11.3% (inactive). To `CCCCCn1c(=O)c(C(=O)Nc2c(C)n(C)n(-c3ccccc3)c2=O)c(O)c2ccccc21` belongs 45.4% (active); to `CCCCn1c(=O)c(C(=O)Nc2ccccc2Cl)c(O)c2ccccc21`, 2.29% (inactive); to `COc1ccc2c(c1O)-c1cccc3c1[C@@H](C2)N(C)CC3`, -10% (inactive).
